In the library only some 1.3% were active in any assay of this set; here they are far more common.
CRFR2-BP antag = CRF-BP/CRF-R2 complex antagonism; HEK293 CRF-R2/CRF-BP, CRF-induced calcium fluorescence; AID 588475; actives 0.59% (n = 350,000); inhibition, % at 11.8 µM;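 active means inhibition of the ligand-induced calcium signal above about 50% at the single tested concentration, limit read from the data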
RTF Ca sens act = cardiac RTF calcium sensitization | P19429+P45379 | IANBD-labeled TnC RTF fluorescence at EC20 calcium; 0% EC20 calcium, 100% full calcium | activation, % at 7.2 µM | actives 0.24% (n = 340,000) | AID 493008;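 active means activation above the mean over all tested compounds plus 3 SD, cut at about 30% in these data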;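 further: rise in fluorescence read as greater calcium sensitivity of cardiac thin filaments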
CRFR2-BP ag = CRF-BP/CRF-R2 complex agonism; HEK293 CRF-R2/CRF-BP, calcium dye fluorescence (FLIPR); percent of saturating CRF peptide response; activation, % at 13.2 µM; actives 0.46% (n = 350,000); AID 588473;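 active means activation of at least 50%, plus an integration ratio under a set limit after plate pattern correction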;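 further: plate controls were neutral control wells without compound for no effect and CRF at EC100 for full effect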
RTF Ca sens inh = cardiac RTF calcium desensitization. P19429+P45379. IANBD-labeled cardiac RTF, Ca2+ fluorescence. inhibition, % at 7.15 µM. actives 0.12% (n = 340,000);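 active means inhibition above the mean inhibition of all tested compounds plus 3 SD, cut at about 17% in these data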;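 further: assay run at fixed EC70 calcium of 1.6 mM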
Starred values were filed as active, the others as inactive; i = inactive; . = not tested or not shown.

SMILES	CRFR2-BP antag	RTF Ca sens act	CRFR2-BP ag	RTF Ca sens inh
O=C(C1CCN(C2CCN(CC3CC=CCC3)CC2)CC1)N1CCOCC1 (stereo not given)	86*	-1	1	-8
Cc1nc2c(C)cccc2cc1C(=O)N/N=C/c1ccc(O)cc1	71*	2	-11	-3
CN1\C(=C/C=C/C=C/C=[N+](C)C)C(C)(C)c2ccccc21	-75	218*	49	-411
CC1C/C(=C/c2cccn2C)C(=O)/C(=C/c2cccn2C)C1 (stereo not given)	-184	375*	128*	-410
Cc1cc(NC(=O)CCSc2nc(-c3ccco3)cc(C(F)(F)F)n2)no1	91*	-10	2	0
CN(C)S(=O)(=O)N1C(=O)c2ccccc2C1=O	4	-2	1	-10
C[n+]1ccc(/C=C/c2ccc(Br)cc2)cc1	-25	1	0	-1
COC(=O)C1=NN(C(=O)c2cccc(Br)c2)C(O)(c2ccc(Cl)cc2)C1 (stereo not given)	-30	4	99*	5
COc1cccc2c1C(=O)c1c(O)c3c(c(O)c1C2=O)C[C@@](O)(C(=O)CO)C[C@@H]3O[C@H]1C[C@H](N)[C@@H](O)[C@H](C)O1	-113	120*	60*	-152
O=C1COc2ccc(S(=O)(=O)NCc3ccc(Cl)cc3)cc2N1	2	-4	1	-3
O=C(Nc1ccccc1C(=O)Nc1nnc(C(F)(F)F)s1)c1ccccc1Cl	50*	3	49	3
CC(NCC(=O)Nc1ccccc1C(=O)NC1CC1)c1ccc(F)cc1F (stereo not given)	-12	-1	1	-2
CCOC(=O)c1c(N)sc(C(=O)N2CCCCC2)c1C	61*	3	0	1
Cc1ccc(C(=O)NNC(=S)NC(=O)c2ccc(Cl)cc2)cc1	-123	1	216*	-3
O=C(Nc1ccc([N+](=O)[O-])cc1Cl)c1cc(Cl)ccc1O	87*	-4	61*	-1
N#CNC(=Nc1cccc(F)c1)SCc1ccccc1	64*	0	36	-6
Nc1c(C(=O)NCC2CCCO2)sc2nc3c(c(-c4ccco4)c12)CC/C3=C\c1ccco1 (stereo not given)	0	11	3	25*
CCCCn1c(N)c(N(CCOC)C(=O)COC(=O)/C=C/c2ccc(Br)cc2)c(=O)[nH]c1=O	2	-2	0	5
O=C(Nc1ccccc1N1CCCC1)C1CCN(C(=O)c2ccc(Cl)cc2)CC1	-21	3	-2	-6
CCN(CC)c1ccc(/C=c2\sc3nc4ccccc4n3c2=O)c(O)c1	-153	53*	165*	-81
CCOc1cc(N2CCOCC2)c(OCC)cc1NC(=O)COC(=O)c1c(C)noc1C	1	.	1	.
CCNC(=S)NNC(=O)c1cccn(Cc2ccc(Cl)cc2Cl)c1=O	-87	1	61*	-2
COc1ccccc1NC(=S)NC(=O)Cc1ccc(Cl)cc1	-19	-5	63*	-2
Cc1ccccc1NC(=O)NCc1ccccn1	9	-2	0	-3
Cc1cc(C)nc(NC(=O)Cc2cccs2)n1	7	-1	-1	-2
SMILES	CRFR2-BP antag	RTF Ca sens act	CRFR2-BP ag	RTF Ca sens inh
CC(C)(C)n1nnnc1C(c1cccc(C#N)c1)N1CCN2CCCC2C1 (stereo not given)	1	4	-1	1
Cc1nc(-c2ccncc2)nc(NCCNc2ccc(C(F)(F)F)cn2)c1Cl	118*	-3	3	-5
COC(=O)c1cc2sc(Cl)cc2n1CC(=O)Nc1ccc(OC)c(OC)c1OC	-51	-2	55*	-1
Cc1cc(C(=O)CN2C(=O)NC(C)(CC(C)C)C2=O)c(C)n1-c1ccc2c(c1)OCO2 (stereo not given)	80*	2	-3	4
COc1cc(OC)cc(C(=O)N/N=C/c2ccc(OC)c(COc3ccc(F)cc3)c2)c1	-45	-3	62*	7
Cc1ccc(C)c2nc3sc(C(=O)N4CCCc5ccccc54)c(N)c3cc12	-154	4	60*	-13
CN(c1ccccc1)c1ccc(/C=C(\CCC(=O)O)c2nc3ccccc3s2)cc1[N+](=O)[O-]	52*	-1	-2	3
Cc1onc(-c2ccccc2)c1C(=O)N/N=C/c1cc(Br)c(Br)o1	103*	-1	2	-8
CN(/N=C/c1ccc(-c2ccc([N+](=O)[O-])cc2)o1)c1ccccc1	-93	16	79*	-25
CCNc1c([N+](=O)[O-])ncn1C	-15	2	-1	0
C[n+]1ccc(/C=C/c2c[nH]c3ccc(F)cc23)cc1	-19	102*	45	-116
Cc1ccc(S(=O)(=O)NCC(=O)N(CCc2ccccc2)CC(=O)NCc2ccco2)cc1	12	0	-1	-10
Cc1noc(C)c1C(=O)OCC(=O)NCc1ccccc1	4	0	0	11
O=C1CCNCCN1[C@H](CO)c1ccccc1	3	-3	-1	1
CC1=NOC(=O)/C1=C\c1ccc(-c2ccc(Cl)c(C(=O)O)c2)o1	-15	3	17	-3
Cc1cccnc1NC(=S)Nc1ccc(Br)cc1Cl	0	-3	0	-6
Cc1ccc([C@H]2N[C@]3(CCCN(Cc4ccc(F)cc4)C3=O)[C@H]3C(=O)N(C)C(=O)[C@@H]23)cc1	0	.	0	.
COc1cccc(N2CCN(C(=O)/C=C/c3ccco3)CC2)c1	-3	5	1	-6
C/C(=N\NC(=S)Nc1cccc(C)c1)c1cccc(N)c1	18	2	-3	3
Cc1ccc2c(nc3s/c(=C\c4ccc(-c5ccccc5C(=O)O)o4)c(=O)n32)c1C	-77	11	126*	-21
CCn1cc(C=C2C(=O)c3ccccc3C2=O)c2ccccc21	-246	1	196*	-4
CC1(C(=O)NC(=S)NNC(=O)c2ccncc2)CCCCC1	33	10	81*	-3
CCN(CC)c1ccc(/C=C(/C#N)c2nc3ccccc3[nH]2)c(OC(C)C)c1	-219	148*	158*	-291
CCCCON1C(=O)c2cccc3cccc(c23)C1=O	99*	-5	0	-6
O=C(O)C(Cc1ccccc1)N1C(=O)/C(=C/c2cccnc2)SC1=S (stereo not given)	11	5	-1	-9
O=C(COc1cccc(Cl)c1)Nc1ccc(N2CCOCC2)cc1	80*	3	7	-17
CN(C)c1ccc(/C=C/c2nc3ccccc3c(=O)n2CCO)cc1	-24	38*	8	-135
CC1CCCN(C(=O)COC(=O)CSc2ccc(C(N)=O)cc2[N+](=O)[O-])C1 (stereo not given)	3	-6	0	-10
C=CCN1C(=O)/C(=C/C=C2/N(CC)c3ccc(S(=O)(=O)N(C)C)cc3N2CC)SC1=S	-176	429*	164*	-445

Compound activity (PubChem)
